Data on 42 compounds can be found in the antibiotic and cytotoxicity screens of Wong et al. (2023).

The campaign covered roughly 39,000 compounds. About 3,300 (8.5%) were called active. For the sample, actives were picked, then their nearest neighbours and some compounds at random.

In the assay the test system is HepG2. The experiment in a line: cytotoxicity call (relative viability < 0.9). Particulars: 10 µM.
As for `C[C@H](CO)N1C[C@H](C)[C@@H](CN(C)S(=O)(=O)c2ccc(F)cc2)Oc2ccc(NC(=O)Cc3ccccc3)cc2CC1=O`, the cytotoxicity call was “inactive”.

For `CCCC(=O)Nc1ccc(OCC(O)CNC(C)C)c(C(C)=O)c1.Cl` (centres undefined), the cytotoxicity call is “inactive”.

`C[C@@H]1CCCCO[C@H](CN(C)C(=O)NC2CCCCC2)[C@H](C)CN([C@H](C)CO)C(=O)c2cc(NC(=O)Nc3cccc4ccccc34)ccc2O1`: the cytotoxicity call is “inactive”.

As for `Cc1ccc(S(=O)(=O)N(C)C[C@H]2Oc3c(NC(=O)C4CCOCC4)cccc3C(=O)N([C@@H](C)CO)C[C@H]2C)cc1`, the cytotoxicity call was “inactive”.

Turning to `C[C@H]1CN([C@@H](C)CO)C(=O)c2cccc(NC(=O)CCCCCC(=O)Nc3ccccc3N)c2O[C@@H]1CN(C)CC1CCCCC1`, the cytotoxicity call is “active”.

`COc1ccc(S(=O)(=O)N(C)C[C@H]2Oc3ccc(NS(=O)(=O)c4ccc(F)cc4)cc3CC(=O)N([C@H](C)CO)C[C@H]2C)cc1`: the cytotoxicity call was “inactive”.

Turning to `C[C@@H]1CN([C@H](C)CO)C(=O)c2cc(NS(C)(=O)=O)ccc2O[C@@H]1CN(C)C(=O)Nc1ccc2c(c1)OCO2`, the cytotoxicity call is “inactive”.

In the case of `CC(C)N1CCN(c2ccc(OCC3COC(Cn4cncn4)(c4ccc(Cl)cc4Cl)O3)cc2)CC1` (centres undefined), the cytotoxicity call is “inactive”.

`C[C@@H]1CN([C@H](C)CO)C(=O)c2cccc(NC(=O)Nc3ccc(C(F)(F)F)cc3)c2O[C@H]1CN(C)C(=O)Nc1ccc(C(F)(F)F)cc1`: the cytotoxicity call is “inactive”.

On to `C[C@H]1CN([C@@H](C)CO)S(=O)(=O)c2ccc(C#Cc3cccnc3)cc2O[C@H]1CN(C)C(=O)Nc1ccc2c(c1)OCO2`, for which the cytotoxicity call is “inactive”.

`COc1ccc(C(=O)Nc2cccc(CN3C(=O)[C@@]4(O[C@@H](CC(=O)N(CCO)Cc5ccccc5)[C@H]([Si](C)(C)c5ccc(OC)cc5)[C@H]4C)c4ccccc43)c2)cc1`: the cytotoxicity call was “active”.

In the case of `CCN(CC)CCOCCOC(=O)C1(c2ccccc2)CCCC1.O=C(O)CC(O)(CC(=O)O)C(=O)O`, the cytotoxicity call is “active”.

With `CC[C@@]1(C)N[C@H](C(=O)O)CS1`, the cytotoxicity call is “inactive”.

In the case of `Cc1ccc(S(=O)(=O)Nc2ccc3c(c2)C(=O)N([C@@H](C)CO)C[C@H](C)[C@@H](CN(C)Cc2ccc(C(F)(F)F)cc2)O3)cc1`, the cytotoxicity call was “inactive”.

Take `CC(C)NC(=O)Nc1ccc2c(c1)CC(=O)N([C@H](C)CO)C[C@H](C)[C@H](CN(C)S(=O)(=O)c1ccc(F)cc1)O2`: the cytotoxicity call is “inactive”.

Take `Cc1noc(C)c1S(=O)(=O)Nc1cccc2c1O[C@H](CN(C)C(=O)NC(C)C)[C@H](C)CN([C@@H](C)CO)C2=O`: the cytotoxicity call was “inactive”.

As to `O=C(C[C@@H]1C=C[C@@H](NS(=O)(=O)c2ccccc2)[C@@H](CO)O1)NCc1ccncn1`, the cytotoxicity call is “inactive”.

With `Cc1noc(C)c1NC(=O)N(C)C[C@@H]1Oc2ccc(NC(=O)Cn3cnnn3)cc2C(=O)N([C@@H](C)CO)C[C@H]1C`, the cytotoxicity call is “inactive”.

For the compound `CS(=O)(=O)N1CCOC[C@]2(CN(C(=O)c3ccc[nH]3)CCO2)C1`, the cytotoxicity call was “inactive”.

Regarding `O=C(C[C@H]1C[C@H]2c3cc(NS(=O)(=O)c4ccc(F)cc4)ccc3O[C@H]2[C@@H](CO)O1)NCCc1ccccc1`, the cytotoxicity call is “inactive”.

Take `Cc1noc(C)c1S(=O)(=O)Nc1ccc2c(c1)C(=O)N([C@H](C)CO)C[C@@H](C)[C@@H](CN(C)Cc1ccc(C(F)(F)F)cc1)OCCCC[C@H](C)O2`: the cytotoxicity call was “active”.

As for `C[C@H]1CN([C@@H](C)CO)C(=O)Cc2cc(NC(=O)Nc3ccc(C(F)(F)F)cc3)ccc2O[C@H]1CN(C)Cc1ccc(C(=O)Nc2ccccc2N)cc1`, the cytotoxicity call is “active”.

Consider `COc1ccc(CN(C)C[C@@H]2Oc3ccc(NC(=O)Nc4ccc(C(F)(F)F)cc4)cc3C(=O)N([C@H](C)CO)C[C@H]2C)cc1`, for which the cytotoxicity call was “active”.

Regarding `C[C@@H]1CN([C@@H](C)CO)C(=O)Cc2cc(NC(=O)C3CCCCC3)ccc2O[C@H]1CN(C)Cc1ccc(-c2ccccc2)cc1`, the cytotoxicity call was “inactive”.

For `C[C@@H]1CCCCO[C@H](CN(C)Cc2ccc3c(c2)OCO3)[C@H](C)CN([C@H](C)CO)C(=O)c2cc(NC(=O)Nc3ccc4c(c3)OCO4)ccc2O1`, the cytotoxicity call is “active”.

As to `C[C@H](CO)N1C[C@H](C)[C@H](CN(C)Cc2ccc(C(=O)Nc3ccccc3N)cc2)Oc2c(NC(=O)Nc3cccc4ccccc34)cccc2C1=O`, the cytotoxicity call is “active”.

Regarding `C[C@@H]1CN([C@H](C)CO)C(=O)c2cc(NC(=O)Nc3ccc(C(F)(F)F)cc3)ccc2O[C@@H](C)CCCCO[C@@H]1CN(C)Cc1ccc(C(F)(F)F)cc1`, the cytotoxicity call is “inactive”.

As for `COc1cc(CC=Cc2ccccc2)c(OC)cc1O`, the cytotoxicity call is “inactive”.

As to `C[C@@H]1CN([C@H](C)CO)C(=O)c2cccc(NC(=O)C3CC3)c2O[C@H]1CN(C)Cc1ccc2c(c1)OCO2`, the cytotoxicity call is “inactive”.

On to `COc1ccc(CN(C)C[C@H]2Oc3ccc(NS(=O)(=O)c4cn(C)cn4)cc3CC(=O)N([C@@H](C)CO)C[C@H]2C)cc1`, for which the cytotoxicity call is “inactive”.

Consider `[O-][NH2+][O-]`, for which the cytotoxicity call is “inactive”.

On to `COc1ccccc1NC(=O)N(C)C[C@@H]1Oc2cc(Br)ccc2S(=O)(=O)N([C@@H](C)CO)C[C@@H]1C`, for which the cytotoxicity call was “inactive”.

For the compound `Cc1ccc(S(=O)(=O)Nc2ccc3c(c2)C(=O)N([C@H](C)CO)C[C@H](C)[C@H](CN(C)S(=O)(=O)c2ccc(C)cc2)OCCCC[C@@H](C)O3)cc1`, the cytotoxicity call was “inactive”.

As to `C[C@H](CO)N1C[C@H](C)[C@@H](CN(C)C(=O)Nc2cccc3ccccc23)OCCCC[C@H](C)Oc2ccc(NS(=O)(=O)c3cn(C)cn3)cc2C1=O`, the cytotoxicity call was “inactive”.

`C[C@@H]1CN([C@@H](C)CO)C(=O)CCCn2cc(nn2)CO[C@@H]1CN(C)C(=O)Nc1cccc2ccccc12`: the cytotoxicity call is “inactive”.

In the case of `C[C@@H]1CCCCO[C@H](CN(C)C(=O)Nc2ccc3c(c2)OCO3)[C@H](C)CN([C@@H](C)CO)C(=O)c2cc(NC(=O)CCC(F)(F)F)ccc2O1`, the cytotoxicity call was “inactive”.

Regarding `C[C@@H]1CN([C@@H](C)CO)C(=O)c2cc(NC(=O)Nc3ccccc3)ccc2O[C@H]1CN(C)Cc1ccc(Oc2ccccc2)cc1`, the cytotoxicity call is “active”.

Regarding `C[C@H](CO)N1C[C@H](C)[C@@H](CN(C)S(=O)(=O)c2ccc(Cl)cc2)OCCCC[C@H](C)Oc2ccc(NC(=O)Nc3ccc4c(c3)OCO4)cc2C1=O`, the cytotoxicity call was “inactive”.

In the case of `Cc1cc(C(=O)Nc2cccc3c2O[C@H](CN(C)S(=O)(=O)c2ccc(Cl)cc2)[C@@H](C)CN([C@H](C)CO)C3=O)n(C)n1`, the cytotoxicity call is “inactive”.

For the compound `CCOC(=O)N(C)C[C@@H]1OCc2cn(nn2)CCCC(=O)N([C@@H](C)CO)C[C@@H]1C`, the cytotoxicity call was “inactive”.

Take `Cc1ccc(S(=O)(=O)N(C)C[C@@H]2Oc3ccc(NC(=O)Cn4cnnn4)cc3CC(=O)N([C@@H](C)CO)C[C@@H]2C)cc1`: the cytotoxicity call is “inactive”.

In the case of `C[C@@H]1CCCCO[C@@H](CN(C)C(=O)Nc2ccc3c(c2)OCO3)[C@@H](C)CN([C@H](C)CO)C(=O)c2cc(NC(=O)Nc3ccccc3)ccc2O1`, the cytotoxicity call was “inactive”.
